Source: PubChem (National Center for Advancing Translational Sciences (NCATS))
Pf growth 96h: Primary qHTS for delayed death inhibitors of the malarial parasite plastid, 96 hour incubation. P. falciparum luciferase reporter growth, 96 h. 6.9% of 320,000 active. Potency, µM (top dose mostly 28.7 µM), without a hit: top-dose activity change, negative = inhibition, usual class: inhibitors; further: potency means the concentration at half of the fitted maximal effect
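Erythrocytes infected with luciferase-expressing P. falciparum were dispensed at 2% hematocrit and 0.05% parasitemia (final), then incubated with compounds 96 hours at 37 C in 5% CO2. Luminescence after detection reagent addition reported growth.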
Giardia FBPA inh: qHTS Assay for Inhibitors of Fructose-1,6-bisphosphate Aldolase from Giardia Lamblia; A8B2U2; Potency, µM (series often up to 59.6 µM), inactives show at the highest dose activity, negative = inhibition, actives largely listed as inhibitors; purified Giardia FBPA; AID 2451, 2010; 0.71% of 290,000 active; further: potency means the concentration at half of the fitted maximal effect; nearly all actives have a fitted effect of over 55% in size
Target sequence (A8B2U2 whole entry, looked up): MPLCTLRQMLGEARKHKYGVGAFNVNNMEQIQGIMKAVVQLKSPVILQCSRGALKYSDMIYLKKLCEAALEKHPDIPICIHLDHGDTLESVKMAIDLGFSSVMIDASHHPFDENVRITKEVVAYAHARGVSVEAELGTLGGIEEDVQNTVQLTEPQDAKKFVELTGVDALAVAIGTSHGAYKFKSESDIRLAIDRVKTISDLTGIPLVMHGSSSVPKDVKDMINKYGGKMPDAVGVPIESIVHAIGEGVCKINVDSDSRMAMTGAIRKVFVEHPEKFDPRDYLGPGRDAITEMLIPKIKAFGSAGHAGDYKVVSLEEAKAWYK
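40 nM FBPA preincubated 10 min at RT with compound (up to 57.5 uM final), then substrate plus GAPDH/TPI/NAD/arsenate coupling and diaphorase/resazurin added. Fluorescence read after 20 min at RT, 525/598 nm.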
HCMV antiviral: qHTS Assay for inhibitors of the human cytomegalovirus (HCMV). HFF cells, HCMV-luciferase reporter, 72 h; hits give low values. activity change, negative = inhibition, % at 57.5 µM. 4.5% of 410,000 active. AID 1259415, 2018; in the data active means activity change below about -60%; inconclusive means no clear call, values can overlap the other calls; inactive means above about -39%
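Screen run at 2 compound doses on HFFs infected with reporter HCMV, MOI 1 PFU/cell. Luciferase activity from cell lysates at 72 h post infection gave inhibition relative to buffer-only and Salinomycin wells.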
Pf growth 48h: Primary qHTS for delayed death inhibitors of the malarial parasite plastid, 48 hour incubation; P. falciparum luciferase growth in erythrocytes, 48 h; Potency, µM (doses to about 28.7 µM), for the others: top-dose activity change, negative = inhibition, actives largely listed as inhibitors; 5.9% of 310,000 active; AID 504832, 2011; further: potency means the concentration at half of the fitted maximal effect
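A one-generation exposure of luciferase-tagged malaria parasites in RPMI 1640/Albumax erythrocyte culture, 37 C and 5% CO2. Inhibition is inferred from decreased luminescence after adding detection reagent.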
Sm TGR block: qHTS Assay for the Inhibitors of Schistosoma Mansoni Peroxiredoxins. purified TGR, DTNB reduction, TNB absorbance 405 nm. Potency, µM (titrated, usually from 114 µM), for inactives: at the highest dose activity change, negative = inhibition, most hits filed as inhibitors. 3% of 360,000 active. AID 485364, 2010; further: potency means the concentration at half of the fitted maximal effect; nearly all actives have a fitted effect of over 60% in size
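Kinetic colorimetric format: TGR-catalysed, NADPH-driven DTNB reduction monitored via TNB absorbance. Enzyme dispensed at 20 nM; compound exposure 15 min at room temperature before reaction start.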
Active calls of the source: *; ? = inconclusive; / = no result given; [ ] = remark or other dose. The list is not random: actives were taken first. Their share in the collection is about 14%. Unless noted, the call rests on the fitted dose curve; in most records, active means well fitted curve in the direction sought with a large enough effect; inconclusive means small, poorly fitted or top-dose-only effect, or another doubt; inactive means no such curve, though single readings can be large; an effect the other way counts as inactive or inconclusive. On the % scale 0 is the no-effect control and ±100 the full control effect.

SMILES	Pf growth 96h	Giardia FBPA inh	HCMV antiviral	Pf growth 48h	Sm TGR block
Cc1cccc(C(=O)Nc2ccc(C(=O)OCc3cc(=O)n4nc(CC(C)C)sc4n3)cc2)c1	/	/	38.0	/	3.8%
O=[N+]([O-])c1cc(Cl)ccc1N1CCN(c2cccc(C(F)(F)F)c2)CC1	11.7µM*	1.7%	-29.5	?	-9.7%
N=c1oc2cc(O)ccc2cc1C(=O)Nc1ccc(Br)cc1	0.738µM*	2.1%	-90.5*	46.0%	-13.3%
CCCN(C(=O)COC(=O)CC1CCCCC1)c1c(N)n(Cc2ccccc2)c(=O)[nH]c1=O	?	/	-14.1	8.28µM*	-2.8%
CCOc1ccc(N(c2nc(-c3ccc(OC)c(OC)c3)no2)c2nc(-c3ccc(OC)c(OC)c3)no2)cc1	/	/	-12.7	/	-4.7%
O=C(Nc1ccccc1Oc1ccccc1)c1cccc([N+](=O)[O-])c1	7.2%	-0.3%	55.7	-0.5%	8.0%
COc1cc(C(=O)NCC(c2cccs2)N2CCOCC2)ccc1OCc1ccc(Cl)cc1 (centres undefined)	/	/	12.1	/	/
CCCCN(CCO)c1ncnc2sc(-c3ccccc3)cc12	-2.9%	12.1%	14.8	/	-3.0%
Cc1ccc(CC(=O)NCCN2CCOCC2)cc1	?	7.2%	2.3	2.7%	9.7%
CC(C)c1ccc(O)c(NC(=O)c2cccnc2)c1	10.4µM*	0.1%	-23.1	/	-16.5%
CC(C)n1ncc2c(C(=O)N3CCN(c4ccccc4)CC3)cc(-c3ccccc3)nc21	?	/	-8.5	?	-7.8%
Cc1nc2sc(C(c3ccc(Cl)cc3)N3CCOCC3)c(O)n2n1 (centres undefined)	106.1%	5.7%	-100.6*	?	11.8%
CN(C)S(=O)(=O)c1cccc(C(=O)Nc2ccc(Cl)cn2)c1	?	-3.5%	-15.7	/	13.8%[11.4 µM]
Cc1cnc(NC(=O)c2ccc3c(c2)OCCO3)s1	78.0%	/	-79.7*	11.0%	-9.4%
Clc1ccc(OCc2nn3c(C4CCCCC4)nnc3s2)cc1	9.28µM*	4.9%	51.1	-10.0%	2.1%
Cc1ccc(-c2cc(C(=O)NN3CCOCC3)c3cc(Br)ccc3n2)o1	5.22µM*	-19.7%	?	-3.6%	10µM*
O=C(O)CO	/	0.3%	/	/	/
Cc1ccc(NC(=O)CN2C(=O)S/C(=C\c3cc(C)n(C)c3C)C2=O)cc1	-17.5%	-0.4%	-17.7	1.7%	-5.3%
C=CCNc1oc(-c2ccco2)nc1S(=O)(=O)c1ccccc1	?	-1.4%	-12.4	-12.6%	12.6µM*
COC(=O)c1cc(NC(=O)Cn2ncc3c2-c2ccccc2OC3)cc(C(=O)OC)c1	/	/	8.1	/	1.5%
Cc1cccc(OC(=O)c2cc(-c3ccc4c(c3)OCCO4)on2)c1	/	/	17.1	/	-5.6%
Cc1ccc(S(=O)(=O)N2CCC(C(=O)Nc3ncccc3O)CC2)cc1	-4.2%	/	-20.4	?	-15.7%
Cc1ccc(NC(=O)c2ncn(CCCNCC(C)c3ccccc3)n2)cc1C (centres undefined)	/	/	-22.0	/	/
Cc1ccc(-c2c[n+](CC(=O)Nc3ccc(C)cc3C)c3n2CCC3)cc1	?	4.3%	-71.2*	?	5.3%
COc1cc(C(=O)Oc2ccccc2/C=N/NC(=O)c2ccc(Cl)cc2Cl)cc(OC)c1OC	?	-7.0%	-99.7*	6.57µM*	-3.6%
SMILES	Pf growth 96h	Giardia FBPA inh	HCMV antiviral	Pf growth 48h	Sm TGR block
CS(=O)(=O)c1cccc(-c2nnc(NC(=O)c3ccc4ncsc4c3)o2)c1	-5.8%	/	4.6	-3.0%	1.3%
COc1ccc(/C=C/C(=O)Nc2ccc3nc4c(c(Nc5ccc(OC)c(OC)c5)c3c2)CCCC4)cc1	/	/	-98.8*	/	-10.8%
Cc1cccc(COCC(Cc2ccccc2)N2CCN(C(=O)c3cc(Cl)cc(Cl)c3)CCC2=O)c1 (centres undefined)	14.7µM*	-1.4%	/	?	-19.0%
Cc1onc(-c2c(F)cccc2Cl)c1C(=O)Nc1ccccc1N1CCOCC1	2.62µM*	-1.1%	-13.1	1.85µM*	22.7%
COc1ccc(Cl)cc1NC(=O)Cn1c(=O)n(CCCC(=O)NCCc2ccc(OC)c(OC)c2)c(=O)c2ccccc21	/	/	-80.1*	/	-1.8%
O=C(Nc1ccc2c(c1)OCCO2)c1cc(-c2ccccc2)nc2ccccc12	?	2.5%	-1.8	?	9.9%
CN(C)CC(=O)N[C@@H]1CC[C@@H](CC(=O)NCCN2CCCCC2)O[C@@H]1CO	/	/	-100.1*	/	/
COc1ccc(C(=O)N2CCC(C(=O)Nc3ccc(Cl)cc3)CC2)cc1	/	/	-22.2	/	-11.4%
N=C1S/C(=C\c2ccco2)C(=O)N1c1nccs1	?	-18.1%	-115.1*	?	22.4µM*
Cc1nn(C(=O)c2ccc(Cl)cc2)c(C)c1Sc1ccc(Cl)cc1	/	/	-2.0	/	-4.3%
O=C(O)c1ccc(NC(=S)NC(NC(=O)c2ccco2)C(Cl)(Cl)Cl)cc1 (centres undefined)	-20.2%	-6.8%	29.9	/	-6.7%
COc1ccc(-c2csc(N3CCN(S(=O)(=O)c4ccc5c(c4)NC(=O)CO5)CC3)n2)cc1	11.7µM*	/	-87.7*	8.28µM*	1.3%
COC(=O)C(c1ccccc1)(c1cn(-c2ccccc2)c2ccccc12)C(Nc1ccccc1)c1ccccc1 (centres undefined)	/	/	-29.4	/	/
COc1cccc(N2CCN(CC(=O)Nc3ccc(S(=O)(=O)N4CCCCCC4)cc3)CC2)c1	?	/	-35.0	11.7µM*	-5.4%
O=C(Nc1ccc(S(=O)(=O)NCc2ccco2)cc1)c1ccc(F)cc1	-12.6%	-1.0%	-32.6	?	-22.8%
